Assay results taken from PubChem BioAssay.
Potency and affinity values are given separately. Calls of active or inactive are those of the source. Unless noted, the rule behind the calls is not given here.

Biological target: Calcium-dependent protein kinase 1 (Plasmodium falciparum (isolate 3D7)) (UniProt P62344)
Assay: PfCDPK1 kinase inhibitors, biochemical, TCAMS library (AID 1159585; cut-off not given, nearly all actives have IC50 up to about 0.98 µM;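 note: inhibitors leave more ATP so luminescence rises with inhibition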)
Details: recombinant PfCDPK1, Kinase-Glo ATP depletion luminescence

Calcium-dependent protein kinase 1 (Plasmodium falciparum (isolate 3D7)), sequence (P62344 whole entry, looked up): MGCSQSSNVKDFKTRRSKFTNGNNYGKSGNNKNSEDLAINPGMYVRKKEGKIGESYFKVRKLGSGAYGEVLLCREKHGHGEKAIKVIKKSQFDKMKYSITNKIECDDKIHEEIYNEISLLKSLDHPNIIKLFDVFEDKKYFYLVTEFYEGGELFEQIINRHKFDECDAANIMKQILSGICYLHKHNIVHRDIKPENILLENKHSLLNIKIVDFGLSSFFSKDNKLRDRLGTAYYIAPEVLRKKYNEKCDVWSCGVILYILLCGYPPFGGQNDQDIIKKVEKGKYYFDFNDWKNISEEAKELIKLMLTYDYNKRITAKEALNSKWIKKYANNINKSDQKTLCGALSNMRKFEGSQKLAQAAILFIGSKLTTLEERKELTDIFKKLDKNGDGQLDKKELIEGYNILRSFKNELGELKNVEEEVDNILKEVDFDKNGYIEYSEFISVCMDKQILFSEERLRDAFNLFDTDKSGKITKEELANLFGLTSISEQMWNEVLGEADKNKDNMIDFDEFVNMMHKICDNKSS

outcome, inactive:
COc1cc(Nc2nccc(N3CCC(NS(=O)(=O)c4ccc(NC(C)=O)cc4)CC3)n2)cc(OC)c1OC
O=C(c1cccs1)N1N=C(c2cccs2)CC1c1cccc([N+](=O)[O-])c1 (configuration not stated)
Oc1ccc(Cl)c2c1C(c1ccccc1)=NCC2
Cc1nc(C)c(CC(=O)Nc2cccc(-c3cccc(-c4nc5ccc(C(F)(F)F)cc5[nH]4)c3)c2)s1
CN(C)CCOc1cc(NC(=O)Nc2cccc3c(-c4ccncc4)cccc23)ccc1I
Cc1ccc(CN=C(N)NC(=O)c2nc(Cl)c(NCc3ccc(Cl)cc3)nc2N)c(C)c1
O=C(Nc1ccc(OC2CCN(Cc3ccccc3)CC2)c(Cl)c1)c1cccs1
COc1ccc(-c2cncc(-c3ccc(OC)c(OC)c3)n2)cc1OC

Biological target: Plasmodium falciparum protein kinase 6 (PK6, PF3D7_1337100) (UniProt Q8IDW1)
Assay: PfPK6 kinase inhibitors, biochemical, TCAMS library (AID 1159586)
Details: recombinant PfPK6, Kinase-Glo ATP depletion luminescence

Plasmodium falciparum protein kinase 6 (PK6, PF3D7_1337100), sequence (Q8IDW1 1-305): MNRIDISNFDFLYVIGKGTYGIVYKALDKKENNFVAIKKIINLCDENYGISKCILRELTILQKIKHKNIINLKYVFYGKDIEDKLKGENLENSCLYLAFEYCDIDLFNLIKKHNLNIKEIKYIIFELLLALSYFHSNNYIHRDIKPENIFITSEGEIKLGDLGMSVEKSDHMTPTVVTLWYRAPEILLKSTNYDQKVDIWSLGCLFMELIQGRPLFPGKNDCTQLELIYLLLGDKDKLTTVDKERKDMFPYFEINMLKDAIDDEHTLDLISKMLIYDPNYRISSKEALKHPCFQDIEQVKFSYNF

outcome, inactive:
Cc1cc(N(C)CCN(C)C)nc(Nc2ccc(Cl)cc2)n1
c1ccc(CN2CCC(Nc3ccc(-c4cn[nH]c4-c4ccccn4)nc3)CC2)cc1
O=C(Nc1ccc2c(c1)CCN2C1CCN(Cc2ccc(O)cc2)C1)c1ccco1 (configuration not stated)
Cc1ccc(NC(=O)c2ccc(CN3CCCN(CC4CCCCC4)CC3)cc2)cc1
COc1ccc2ccccc2c1CCCCN1CCN(CC(c2ccc(F)cc2)N2CCC(N3CCCC3)CC2)CC1 (configuration not stated)
O=C(NCCN1CCC(NC(=O)c2ccc(-c3ccccn3)s2)CC1)c1ccc(Cl)c(Cl)c1
Cc1cc(NN=Cc2ccc(F)cc2)c2ccc(F)cc2n1
C=C[C@H]1CN(CCCCCCC)CC[C@H]1CCNc1ccnc2ccc(OC)cc12
CCC(O)c1ccc(Br)cc1NC(=O)c1cccc(Cl)c1 (configuration not stated)
FC(F)(F)c1ccc2nc(-c3cccc(-c4ccc(CNCCc5ccncc5)cc4)c3)[nH]c2c1
CC(C)C[C@@H](/C=N/N1CC(=O)NC1=O)NC(=O)[C@H](CC(C)C)NC(=O)c1ccc(OCCN2CCOCC2)cc1
Cc1cccc2[nH]c(-c3cccc(-c4ccc(CNCc5cnn(-c6ccccc6)n5)cc4)c3)nc12
CCNC(=O)N[C@@H]1CN[C@@H](C#Cc2cc3c(Nc4ccc(OCc5cccc(F)c5)c(Cl)c4)ncnc3s2)C1
CN1CCN(CCCN(Cc2ccc(-c3ccc(CNC4CCCC4)cc3)cc2)C(=O)CCC2CCCC2)CC1
CCOC(=O)c1c[nH]c2c(sc3cc(OC)ccc32)c1=O
CS(=O)(=O)c1ccc(-c2cncc(Cl)n2)cc1
Cc1cccc2[nH]c(-c3cccc(-c4ccc(NC(=O)C(C)(C)c5ccccn5)cc4)c3)nc12
CN1CCc2ccc(NC(=O)Nc3ccc(Cl)c(Cl)c3)cc2C1
CCCCCCCCn1c2c(c(=N)c3c1CCC3)CCC2
Cc1cc(N2CCCN(C)CC2)nc(Nc2ccc(Cl)cc2)n1
N#CCSc1nnc(-c2ccccc2)c2ccccc12
CC(=O)N1CCC(C(=O)Nc2ccc(-c3cccc(-c4nc5ccc(C(F)(F)F)cc5[nH]4)c3)cc2)CC1
Cc1cc(N[C@@H](CC(C)C)C(=O)NCCOc2ccccc2)nc(NCCOc2ccccc2)n1
O=C(Nc1cccc(CN2CCCN(Cc3ncc[nH]3)CC2)c1)c1ccc(Cl)c(Cl)c1
O=C(NC1CCCCC1)c1csc(C2CCCN(C(=O)c3ccc(O)c(-c4cccc(C(F)(F)F)c4)c3)C2)n1 (configuration not stated)
CC(=O)c1ccc(O)c(CC(O)CO)c1 (configuration not stated)
O=C(/C=C/c1cc(C(F)(F)F)ccc1F)NCCCCCN1CCC(c2c[nH]c3ccccc23)CC1
Cc1nc2c(-n3cc(Cn4ccnc4)c4ccccc43)ncnc2n1-c1ccc(Cl)cc1Cl
Cc1cc(NC(=O)c2ccco2)ccc1OC1CCN(Cc2ccc(F)cc2)CC1
Cc1cc(CN2CCCC(OC(c3ccc(F)cc3)c3ccc(F)cc3)C2)ccc1O (configuration not stated)
NC(N)=NN=CC(=O)Nc1cc([N+](=O)[O-])cc([N+](=O)[O-])c1
COc1cc(Nc2nccc(N3CCC(NS(=O)(=O)c4ccc(NC(C)=O)cc4)CC3)n2)cc(OC)c1OC
O=C(c1cccs1)N1N=C(c2cccs2)CC1c1cccc([N+](=O)[O-])c1 (configuration not stated)
Oc1ccc(Cl)c2c1C(c1ccccc1)=NCC2
Cc1nc(C)c(CC(=O)Nc2cccc(-c3cccc(-c4nc5ccc(C(F)(F)F)cc5[nH]4)c3)c2)s1
CN(C)CCOc1cc(NC(=O)Nc2cccc3c(-c4ccncc4)cccc23)ccc1I
Cc1ccc(CN=C(N)NC(=O)c2nc(Cl)c(NCc3ccc(Cl)cc3)nc2N)c(C)c1
O=C(Nc1ccc(OC2CCN(Cc3ccccc3)CC2)c(Cl)c1)c1cccs1
COc1ccc(-c2cncc(-c3ccc(OC)c(OC)c3)n2)cc1OC
